Reference: PMC5540273 (PLoS ONE, 2017)

Legend:
Conditions in all cases: concentration: 1 μM, replicates: in singlicate; n = 1
BLK = system: BLK
BMPR1A = system: BMPR1A
BMPR1B = system: BMPR1B
BMPR2 = system: BMPR2
BMX = system: BMX
BRAF = system: BRAF
BRK = system: T1, BRK
T1 construct: gene PTK6

BRSK1 = system: BRSK1
BRSK2 = system: BRSK2
BTK = system: BTK
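Also: KINOMEscan kinase panel screen.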

With `Fc1ccc(-c2ncn(CCCN3CCOCC3)c2-c2ccccn2)cc1` [SB-211742] the “%Inh” value (BLK) was 9%, the “%Inh” value (BMPR1A) was 7% and the “%Inh” value (BMPR1B) was 0%. The “%Inh” value (BMPR2) was 0%, the “%Inh” value (BMX) was 0% and the “%Inh” value (BRAF) was 0%. The “%Inh” value (BRK) was 2%, the “%Inh” value (BRSK1) was 6% and the “%Inh” value (BRSK2) was 14%. The “%Inh” value (BTK) was 15%.

With `Cc1ccc(C(=O)NCC(N)=O)cc1-n1c(C)cc(OCc2ccc(F)cc2F)c(Br)c1=O` the “%Inh” value (BLK) was 14%, the “%Inh” value (BMPR1A) was 2% and the “%Inh” value (BMPR1B) was 0%. For the same compound, the “%Inh” value (BMPR2) was 0%, the “%Inh” value (BMX) was 24% and the “%Inh” value (BRAF) was 0%. The “%Inh” value (BRK) was 23%, the “%Inh” value (BRSK1) was 11% and the “%Inh” value (BRSK2) was 39%. The “%Inh” value (BTK) was 0%.

`COc1cc(Nc2nccc(N3CCC(NC(=O)c4cccc(NC(C)=O)c4)C3)n2)cc(OC)c1OC` (centres unmarked) [GSK1379754] was tested, and the “%Inh” value (BLK) was 34%, the “%Inh” value (BMPR1A) was 0% and the “%Inh” value (BMPR1B) was 0%. The “%Inh” value (BMPR2) was 0%, the “%Inh” value (BMX) was 18% and the “%Inh” value (BRAF) was 3%. The “%Inh” value (BRK) was 19%, the “%Inh” value (BRSK1) was 26% and the “%Inh” value (BRSK2) was 0%. For the same compound, the “%Inh” value (BTK) was 0%.

With `O=C(NCCNc1ccnc(Nc2ccc(F)cc2)n1)Nc1ccccc1F` [GSK1379880] the “%Inh” value (BLK) was 6%, the “%Inh” value (BMPR1A) was 0% and the “%Inh” value (BMPR1B) was 0%. The “%Inh” value (BMPR2) was 0%, the “%Inh” value (BMX) was 0% and the “%Inh” value (BRAF) was 0%. The “%Inh” value (BRK) was 6%, the “%Inh” value (BRSK1) was 0% and the “%Inh” value (BRSK2) was 0%. For the same compound, the “%Inh” value (BTK) was 0%.

In the case of `N#Cc1ccc(-c2cc(-c3c[nH]nc3-c3ccccn3)ccn2)cc1` [GW693028], the “%Inh” value (BLK) is reported as 17%, the “%Inh” value (BMPR1A) is reported as 0% and the “%Inh” value (BMPR1B) is reported as 15%. For the same compound, the “%Inh” value (BMPR2) was 6%, the “%Inh” value (BMX) was 5% and the “%Inh” value (BRAF) was 11%. The “%Inh” value (BRK) was 30%, the “%Inh” value (BRSK1) was 0% and the “%Inh” value (BRSK2) was 0%. For the same compound, the “%Inh” value (BTK) was 0%.
